D1 agonist: Allosteric Agonists of the Human D1 Dopamine Receptor: qHTS; activation, % at 2 µM; HEK293 T-REx D1 cells, calcium flux, agonist mode; D(1A) dopamine receptor (Homo sapiens), P21728; AID 504660, 2011; hit rate 1% among 360,000; also: 0% is about no effect
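Tetracycline-induced HEK293 TREx D1 cells, force-coupled to calcium signalling, were dye-loaded with a no-wash calcium kit. Compound was pin-added after a 10 s baseline. Fluorescence was read kinetically at 1 cycle/s for 180 s, with calcium rises flagged as agonism.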
TRHR enhancer: qHTS for Small Molecule Agonists and Allosteric Enhancers of Human TRH Receptor: Primary Screen for Enhancers; TRHR cells, fluo-8 calcium fluorescence, EC20 TRH enhancement; enhancement, % at 2 µM; hit rate 0.66% among 360,000; in the data active = enhancement above about 30%; also: 0% is about no effect
Target sequence (P34981 whole entry, looked up): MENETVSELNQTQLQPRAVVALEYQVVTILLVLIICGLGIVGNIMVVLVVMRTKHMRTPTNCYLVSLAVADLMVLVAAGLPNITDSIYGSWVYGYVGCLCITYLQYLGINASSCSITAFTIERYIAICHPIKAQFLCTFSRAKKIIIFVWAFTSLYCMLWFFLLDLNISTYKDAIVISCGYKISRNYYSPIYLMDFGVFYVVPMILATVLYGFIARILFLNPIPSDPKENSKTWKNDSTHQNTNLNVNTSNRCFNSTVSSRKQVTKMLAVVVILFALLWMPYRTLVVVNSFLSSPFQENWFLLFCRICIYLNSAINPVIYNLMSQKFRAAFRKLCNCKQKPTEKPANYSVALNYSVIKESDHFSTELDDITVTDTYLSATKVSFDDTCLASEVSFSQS
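TRHR-expressing cells loaded with fluo-8 calcium dye were read kinetically (ex 480/em 530) during compound addition, then stimulated with an EC20 of TRH (10 nM final). Enhancement of the Gq-mediated intracellular calcium response was scored.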
TRHR ag: qHTS for Small Molecule Agonists and Allosteric Enhancers of Human TRH Receptor: Primary Screen for Agonists. TRHR cells, calcium flux fluo-8, FDSS agonist mode. activation, % at 2 µM. hit rate 0.18% among 360,000. AID 493084, 2011; also: 0% is about no effect
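Read-out: compound-evoked intracellular calcium rise in TRHR cells, fluo-8 dye, kinetic FDSS fluorescence at 1 s/cycle following a 10-cycle baseline. Cells cultured overnight before dye loading (30 min–1.5 h, RT).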
D1 PAM: Potentiators of Human D1 Dopamine Receptor: qHTS | HEK293 TREx D1 cells, calcium flux, dopamine EC20 potentiation | potentiation, % at 10 µM | hit rate 0.036% among 360,000 | AID 504651, 2011; in the data active = potentiation above about 30%; also: 0% is about no effect
D1 antag: Antagonist of Human D 1 Dopamine Receptor: qHTS; activity change, negative = inhibition, % at 10 µM; HEK293 TREx D1 cells, calcium flux, dopamine EC80; active compounds read low; hit rate 3.2% among 360,000; in the data active = activity change below about -30%; also: % is scaled to controls: 0 for no effect and ±100 for the full control effect
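Tetracycline-induced HEK293 Trex D1 cells, force-coupled to calcium, dye-loaded; compounds added and read 180 s, then EC80 dopamine added and calcium flux tracked kinetically another 180 s.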
* marks the source's active call; other numbers are inactive results; . = not tested or not shown. Sampled rows, rich in hits. Any-hit rate of the full collection: about 4.7%. Rule as the data show it, unless noted: active = activation above about 30%; inactive = the rest.

SMILES	D1 agonist	TRHR enhancer	TRHR ag	D1 PAM	D1 antag
COc1cccc(C2CC(c3cccs3)=NN2S(C)(=O)=O)c1 (centres undefined)	3	-2	-2	0	-2
O=C(CN(c1ccccc1)S(=O)(=O)c1ccccc1)NCCSc1nc2ccccc2s1	8	-6	1	1	-63*
CCc1ccccc1NC(=O)c1ncoc1-c1ccco1	4	-2	-1	2	12
O=C(Nc1ccc(F)cc1)C1CCN(S(=O)(=O)c2cccs2)CC1	13	-6	-1	-1	-40*
CSCC(=O)N1CCCC(CO)(Cc2ccccc2C)C1 (centres undefined)	2	10	0	-2	-53*
CCCCN(Cc1ccccc1)S(=O)(=O)c1ccc2c(c1)CCN2C(=O)C1CCC1	18	4	3	1	-2
CCN(CC)S(=O)(=O)c1ccc(N2CCCC2)c(NC(=O)C2CSC3(C)CCC(=O)N23)c1 (centres undefined)	-1	3	1	2	23
Fc1ccc(-c2nc3cnccn3c2NC2CCCC2)cc1	1	-3	0	-2	-36*
COc1ccc(C(=O)NC2CC2)cc1OC1CCN(Cc2ccc(Cl)cc2)CC1	6	3	1	-19	-58*
Cc1cccc(OCC(=O)Nc2ccc3nc(C)sc3c2)c1	9	10	0	-10	-33*
CSc1cccc(NC(=O)C2CCCN(S(=O)(=O)c3ccc4c(c3)CCCN4C(C)=O)C2)c1 (centres undefined)	0	-1	0	-1	-32*
Cc1ccc(C)c(NC(=O)Cn2ncc3c([nH]c4ccccc43)c2=O)c1	0	-10	0	2	5
CCCCc1cc(O)c(CCCC)c(O)c1	102*	-23	18	-11	-8
N=c1c2c3c(sc2ncn1Cc1ccco1)CCCCC3	14	6	-1	-6	-35*
Cc1ccc(NC(=O)Nc2ccno2)cc1	1	-1	0	-9	-37*
CC1CCN(C(=O)c2cc(S(=O)(=O)N3CCCCC3)c[nH]2)CC1	2	0	0	-9	-33*
CSc1cccc(NC(N)=O)c1	2	-6	1	-8	-19
O=C1CSc2ccc(S(=O)(=O)NCc3ccc(F)cc3)cc2N1	5	3	0	-8	-1
O=C(c1ccco1)N1CCc2[nH]nc(-c3ccc(Cl)cc3)c2C1	3	7	-1	1	-30*
Cc1ccc(S(=O)(=O)N2CCCCC2)cc1NC(=O)CSc1nccn1C	1	1	0	2	-1
Cc1ccc(-c2nnn(CC(=O)N(Cc3cccs3)C(C(=O)NCC3CCCO3)c3ccco3)n2)o1 (centres undefined)	14	-2	-1	-9	-48*
Cc1cc2nc(-c3ccc[nH]c3=O)[nH]c2cc1C	1	0	0	-9	-65*
O=C(CCCn1c(=O)[nH]c2ccsc2c1=O)N1CCN(c2ccccn2)CC1	0	30*	0	-1	-6
O=Cc1c(NCc2ccc(F)cc2)c2ccccc2[nH]c1=O	4	-8	0	-9	-36*
COc1ccc(Br)cc1C1CC(=O)N2CN(C)CSC2=C1C#N (centres undefined)	3	-3	0	-8	-7
SMILES	D1 agonist	TRHR enhancer	TRHR ag	D1 PAM	D1 antag
CCOc1ccc(CCNC(=O)c2cn(-c3ccc(OC)cc3)c(=O)c3ccccc23)cc1OCC	6	-2	0	-3	2
O=C(COC(=O)c1ccc([N+](=O)[O-])cc1)NC1CCCC1	1	-5	-1	-5	-45*
CN(C)S(=O)(=O)c1ccc(NC(=O)CN2C(=O)NC3(CCCC3)C2=O)cc1	5	36*	1	-6	-10
COC(=O)c1cc(C)nc2c1c(=O)nc(SCc1ccccc1Cl)n2C1CC1	0	-7	-1	0	0
COc1cccc(Cn2c(=O)n(CC3CCC(C(=O)NC(C)C)CC3)c(=O)c3sccc32)c1 (centres undefined)	0	-1	0	-5	-2
COCCNC(=O)c1ccc(NS(=O)(=O)c2ccc3[nH]c(=O)[nH]c3c2)cc1	3	4	0	-2	0
S=C(NCCN(C1CCCCC1)C1CCCC1)Nc1cccc(Cl)c1	31*	2	3	-4	11
CCN(CC)c1ccc(/C=C(/C#N)C(=O)NCc2ccccc2)o1	152*	8	59*	-1	-6
Cc1ccc(Sc2ncnc3onc(C)c23)c(C)c1	-3	1	-1	-3	.
Cc1ccccc1C(=O)N1CCc2ccccc2C1	49*	26	-1	8	-6
COC(c1ccccc1)(c1ccccc1)C(Oc1nccc(C)n1)C(=O)O (centres undefined)	-1	31*	0	1	4
COc1ccc(-c2n[nH]c3c2CN(C(=O)c2ccccc2)CC3)cc1	2	15	-1	-4	-5
O=C(Nc1ccccc1)Nc1ccc(Cl)c([N+](=O)[O-])c1	32*	-5	1	-10	-46*
O=C(NCc1ccc(F)cc1)c1ccc(Nc2nc3ccccc3n3nnnc23)cc1	1	9	1	-1	-30*
CCOc1nc(C)ccc1-c1noc(CC)n1	3	-4	1	-2	-38*
Cc1ccc(CCNC(=O)c2cc(-c3ccccc3)n[nH]2)cc1	9	-3	0	-3	-17
CCOC(=O)c1ccc(NC(=O)COc2ccccc2CNC2CCCC2)cc1	25	2	2	-7	-36*
COC(=O)c1ccc(NC(=O)Nc2ccc(F)cc2)cc1	24	19	2	-10	-36*
Cc1cccc(Cn2c(COc3ccccc3)nc3ccccc32)c1	10	2	0	-4	3
CCOc1cc(/C=N\NC(=O)c2ccc(NC(=O)CC)cc2)ccc1OC(=O)c1ccccc1	5	4	0	-11	-57*
N#Cc1nc(NC2CCCC2)c2ncn(-c3cc(F)cc(F)c3)c2n1	0	-3	1	-2	5
O=C(N/N=C/c1cccs1)C(=O)Nc1cccc(Cl)c1	14	13	1	-4	-66*
CCN(CC)S(=O)(=O)c1ccc(S(=O)(=O)NCc2cccs2)cc1	8	-11	0	-4	-11
COc1ccc(NC(=O)C(=O)NCC2CCCN2S(=O)(=O)c2cccs2)cc1 (centres undefined)	2	-8	0	-13	-7
